This is a sample that favours compounds with a hit; in the whole collection about 3.4% have one here.
hgDAF-12 ag = H. glycines DAF-12 receptor agonists, primary screen, cell-based, luminescence, HEK293, GAL4 fusion, UAS-luciferase; HEK293 GAL4-hgDAF12 UAS-luciferase reporter, agonist luminescence; normalized to butyrate control; activation, % at 6.8 µM; hit rate 1.8% among 370,000; AID 687014, 2013;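 active means activation above a cutoff set at the mean of all screened compounds plus 3 SD, cut at about 10% in these data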;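 further: 0% = DMSO wells and 100% = sodium butyrate wells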
hcDAF-12 act = H. contortus DAF-12 nuclear receptor activators, primary screen, cell-based, luminescence, HEK293, lit1-tk-luc reporter | activation, % at 6.8 µM | HEK293 hcDAF-12 lit1-tk-luc reporter; 0% DMSO, 100% Δ7-dafachronic acid | hit rate 1.4% among 370,000 | AID 652067, 2013;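 active means activation above the mean of all tested compounds plus 3 SD, cut at about 5.5% in these data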;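 further: 100% = response to 3 µM Δ7-dafachronic acid high control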
NF-kB neuron act = activators of NF-kB expression in neurons, primary screen, cell-based, HTS; human neuronal cells, NF-kB reporter expression; stronger effect = higher value; fold change at 12.5 µM; hit rate 1.6% among 190,000; AID 1239, 2008; in the data active means fold change above about 3.3
APP 5'UTR act = activators of APP 5'UTR luciferase reporter, primary screen, SH-SY5Y cells | SH-SY5Y APP 5'UTR luciferase reporter, luminescence; zero percent = DMSO vehicle wells | activation, % at 2 µM | hit rate 1% among 190,000 | AID 1276, 2008;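 active means activation above a set limit, based on mean plus 3 SD of controls, cut at about 140% in these data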
ssDAF12 agonist = S. stercoralis DAF-12 nuclear receptor activators, primary screen, cell-based, luminescence, HEK293, GRIP1 co-expression, lit1-tk-luc; Nuclear hormone receptor DAF-12 (Strongyloides stercoralis); HEK293 ssDAF-12/GRIP1 lit1-tk-luc reporter; % of 3 µM dafachronic acid response; activation, % at 6.8 µM; hit rate 1% among 370,000; AID 652126, 2013;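 active means activation above the mean over all tested compounds plus 3 SD, cut at about 0.9% in these data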;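 further: 0% = DMSO-only wells and 100% = 3 µM delta7-dafachronic acid wells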
* hit, by the source's call; nt = no result shown.

SMILES | hgDAF-12 ag | hcDAF-12 act | NF-kB neuron act | APP 5'UTR act | ssDAF12 agonist
C[C@@H]1OCN(C)[C@H]2C[C@H]3c4[nH]c5cccc(-c6ccccc6)c5c4CCN3C[C@@H]12 | 3 | -2 | nt | nt | -1
O=C(O)c1cc(=O)c2ccccc2[nH]1 | 5 | 6.4* | nt | nt | 1.5*
O=C(NNC1=C(C(=O)C(F)(F)F)CCC1)c1ccc(Cl)cc1 | 4 | 2 | 0.87 | 9 | -1
Cc1cc2nc(-c3ccc(NC(=O)C(C)C)cc3)oc2cc1C | 11* | 5 | 3.4* | 140* | 1.0*
O=P(C1=C(N2CCOCC2)/C(=C\c2ccccc2)CC1)(N1CCOCC1)N1CCOCC1 | 0 | 6.5* | 1 | 7 | -2
COc1cc(NC(=O)c2cc3sccc3n2C)cc(OC)c1 | 10 | 6.0* | 2.5 | 104 | 0
CC(=O)c1cnn(-c2nc3c(C)cccc3s2)c1C | 2 | 2 | 3.9* | 0 | 0
CC(=O)N(C)c1ccc(C=C2C=Cc3ccccc32)cc1 | 6 | 6.2* | nt | nt | 0
OC[C@@H]1CC[C@@H]2O[C@H](CCc3ccc(-c4ccc(F)cc4)cc3)[C@H](n3cc(C4CC4)nn3)C[C@@H]2O1 | 0 | -1 | nt | nt | -2
C[C@H]1CCCN1c1cccc2c1S(=O)(=O)N1CC[C@H](C1)O2 | -1 | -1 | nt | nt | 1
Cc1ccc(NC(=O)OC[C@@H]2CSCCS(=O)(=O)N2)cc1 | 2 | 2 | nt | nt | 0
O=C(CN1CCN(c2ccccc2)CC1)Nc1ccccc1C(=O)NCCc1ccccc1 | 7 | 5.8* | nt | nt | 1
Nc1n[nH]c(N)c1N=Nc1ccc(Cl)cc1 | 13* | 2 | 1.4 | 30 | -1
O=C(NC1CCCC1)C(C1CC1)n1c(C2CCCC2)nc2ccccc21 (centres undefined) | -2 | 1 | nt | nt | -1
CSCCC(N=C(NS(=O)(=O)c1ccccc1)c1ccccc1)C(=O)O (centres undefined) | -2 | -2 | nt | nt | 2.4*
COCCNC(=S)N(C)[C@H]1C[C@H]2c3[nH]c4c(-c5ccc6c(c5)OCO6)cccc4c3CCN2C[C@H]1[C@H](C)O | 3 | -3 | nt | nt | -1
O=C(Nc1cccc2ccccc12)C(=O)C1C(=O)Nc2ccccc21 (centres undefined) | 2 | 6.1* | nt | nt | 0
Cc1nc2c3ccccc3n(CC#N)c(=O)n2n1 | 8 | 6.1* | 0.9 | 4 | 0
Cc1cc(OCc2cc(C(=O)N(C)C(C)c3ccccn3)no2)cc(C)c1Cl (centres undefined) | 12* | 3 | nt | nt | 0
Cn1cccc1C(=O)OCC(=O)NC1CCS(=O)(=O)C1 (centres undefined) | -1 | 1 | 1 | 15 | 2.5*
O=C(c1ccc(F)cc1)C1CCN(c2ncnc3sccc23)CC1 | -8 | -6 | nt | nt | -2
Cc1ccc(Cc2c(-c3ccccc3)nc3c(Cl)cc(C(F)(F)F)cn23)cc1 | 2 | 2 | nt | nt | 1.7*
Cc1ccc(S(=O)(=O)NCC(=O)OC(C(=O)c2ccccc2)c2ccccc2)cc1 (centres undefined) | 1 | 1 | 1.2 | 14 | -2
Cc1ccc(NC(=O)NC2CCCCC2)cc1Cl | 12* | 2 | 2.1 | 40 | 0
CCn1c(=O)c(C(=O)Nc2ccccc2F)c(O)c2ccccc21 | 5 | 6.2* | nt | nt | 0
SMILES | hgDAF-12 ag | hcDAF-12 act | NF-kB neuron act | APP 5'UTR act | ssDAF12 agonist
CC(=O)CC[C@H]1CC[C@]2(CCCN(S(C)(=O)=O)C2)O1 | 4 | 0 | nt | nt | -1
COCCCN1C(=O)[C@H](CC(=O)N2CCN(C(=O)c3ccco3)CC2)[C@]2(C(=O)OC)CCCCC=C12 | 0 | 0 | nt | nt | 0
COc1ccc(-c2ccc(SCc3ccccn3)nn2)cc1OC | 1 | 0 | 1 | 22 | 0
CC(=O)c1ccc(Nc2nc(=O)c3cccnc3s2)cc1 | 9 | 3 | 3.9* | -4 | 0
Cc1ccccc1C(=O)NC1CCN(Cc2ccccc2)CC1 | 0 | 1 | 1 | 10 | 1.4*
O=C(NNC(=O)c1ccc([N+](=O)[O-])o1)c1ccccc1 | -7 | -1 | 2.1 | 12 | -1
CC(=O)Nc1cc2c3c(cccc3c1)-c1ccccc1-2 | 11* | 2 | nt | nt | 0
O=S1(=O)CC2c3ccccc3CN2CN1CCc1ccccc1 (centres undefined) | 6 | 3 | nt | nt | -1
CCOC(=O)C(=Cc1ccc(OCc2ccc([N+](=O)[O-])cc2)c(OC)c1)C(=O)OCC | 6 | 1 | 3.6* | 10 | 0
Cc1ccccc1C(=O)O/N=C(\c1ccccc1)c1ccccn1 | 5 | -1 | 1 | 9 | -1
O=C(Nc1cccc([N+](=O)[O-])c1)C(=O)N1CCCCC1 | 13* | 3 | 2.4 | 69 | -1
O=C(/C=C/c1cccs1)Nc1scc(-c2ccccc2)c1C(=O)O | 13* | 3 | 2.3 | 120 | 0
Cc1c(NC(=O)C2CCCN(S(=O)(=O)c3ccc(F)cc3)C2)c(=O)n(-c2ccccc2)n1C (centres undefined) | 4 | -1 | nt | nt | -1
CCOc1ccc(-n2c(SCC(=O)Nc3cc(C)c(NC(=O)c4ccccc4)cc3OC)nnc2-c2ccncc2)cc1 | 2 | -2 | nt | nt | 0
CCOC(OCC)P(=O)(CNC(c1ccccc1)(c1ccccc1)c1ccccc1)OCC (centres undefined) | 1 | -2 | nt | nt | -1
CC1(C(=O)OCc2cc(=O)n3cc(Br)ccc3n2)CC1(Cl)Cl (centres undefined) | 11* | 2 | 1.2 | 82 | 0
CCOc1ccc(C(=O)Nc2ccc(NC(=S)NC(=O)CC)cc2)cc1Cl | 0 | -2 | 1.3 | 6 | -1
COc1ccc(C(=O)Nc2ccc3ccccc3c2)cc1 | 10 | 5.8* | nt | nt | 1
CC(OC(=O)CNC(=O)C1CCCCC1)C(=O)NCc1ccccc1 (centres undefined) | -1 | 0 | nt | nt | 1.6*
O=C1CSc2ccccc2N1Cc1ccc(F)cc1 | 2 | 3 | 1.3 | -12 | 1.4*
CCCCNC(=O)c1nc(-c2cnccn2)oc1-c1ccc(Cl)cc1 | -4 | -1 | nt | nt | -1
Cc1ccc(O)c(NC(=O)c2onc(C)c2Cl)c1 | 4 | 6.0* | nt | nt | 1.8*
Cc1ccc(C(=O)N/N=C/C2=Cc3ccccc3OC2C)cc1 (centres undefined) | 6 | -2 | 1.1 | 36 | -2
CN=C1S/C(=C/c2cc(C)n(-c3ccc(Cl)cc3F)c2C)C(=O)N1C | 10 | -1 | nt | nt | -2
O=C(N/N=C/C=C/c1ccccc1[N+](=O)[O-])c1ccncc1 | -1 | 1 | nt | nt | -1
COc1ccccc1CNc1ccc(CNc2ncn[nH]2)cc1 | 1 | -1 | 5.3* | -6 | -1
COc1ccc(C2CC(c3ccc(Cl)cc3)=NN2c2ccc(S(N)(=O)=O)cc2)cc1 (centres undefined) | 1 | 0 | nt | nt | -1
Cc1ccc(/C=N/NC(=O)C2(C)CC2(Br)Br)cc1 (centres undefined) | -1 | 0 | 1.4 | 12 | 2.0*
CCn1c(=O)cc(OCC(=O)O)c2ccccc21 | 1 | 0 | 1.4 | -7 | -1
